HMGR II inh – inhibitors of E. faecalis class II HMGR, primary screen, biochemical, Enterococcus faecalis | purified E. faecalis HMGR, NADPH absorbance 340 nm kinetic | inhibition, % at 10 µM | 0.41% of 190,000 active | AID 1066, 2008;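 active = inhibition above a set limit, the median over all tested compounds plus 3 SD, cut at about 9.5% in these data; inconclusive = no clear call, values can overlap the other calls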;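 note: enzyme runs in reverse so mevalonate oxidation gives rising NADPH absorbance; 0% = complete reaction with DMSO and 100% = background rate lacking mevalonate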
Ins promoter up – insulin promoter activators in MIN6 cells, imaging, high-content screening, mouse beta cells | MIN6 insulin promoter-GFP reporter; active compounds read high | z-score at 5 µM | 0.3% of 190,000 active | AID 1625, 2009;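 active = z-score above 3 at 5 µM with at least 500 cells counted in the well; inconclusive = wells under 500 cells, flagged as cytotoxic or low count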
DTT redox prof – compounds producing H2O2 with reducing agent – biochemical, NIH compound library profiling, artefact control for MLSCN library redox annotation, primary screen; DTT-dependent redox cycling H2O2, phenol red/HRP absorbance; 100% = 100 µM peroxide control, 0% = buffer; activation, % at 10 µM; 0.03% of 200,000 active; AID 878, 2007;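 active = activation of at least 50% relative to the plate's high and low controls in the primary single-dose screen; inactive = activation below 50%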;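 note: compound incubated with DTT at 0.8 mM final as the reducing agent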
NCF1 inh – p47phox/p22phox peptide binding inhibitors, primary screen, biochemical, uHTS, NADPH oxidase regulatory subunit | inhibition, % at 24.7 µM | fluorescence polarization, 2 h | AID 1274, 2008 | 0.53% of 220,000 active;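 active = inhibition above about 30%, limit read from the data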;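 note: 0% = p47phox with labelled peptide and 100% = labelled peptide alone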
Target sequence (P14598 whole entry, looked up): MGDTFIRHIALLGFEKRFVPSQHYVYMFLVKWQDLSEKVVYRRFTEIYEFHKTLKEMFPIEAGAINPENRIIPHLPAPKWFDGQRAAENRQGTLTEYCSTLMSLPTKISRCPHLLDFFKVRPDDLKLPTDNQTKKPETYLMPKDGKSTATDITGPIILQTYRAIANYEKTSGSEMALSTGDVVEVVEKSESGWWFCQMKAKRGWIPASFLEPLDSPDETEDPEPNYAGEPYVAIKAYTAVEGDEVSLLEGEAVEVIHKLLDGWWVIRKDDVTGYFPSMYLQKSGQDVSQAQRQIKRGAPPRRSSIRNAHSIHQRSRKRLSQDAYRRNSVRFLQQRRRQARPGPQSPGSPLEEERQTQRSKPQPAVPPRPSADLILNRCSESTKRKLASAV
Autophagy mod – autophagy modulators in MEF cells, primary screen, imaging, high-content, MEF GFP-LC3 | MEF GFP-LC3 puncta imaging; test concentration mostly 10 µM | calls only at 10 µM (by protocol) | 0.98% of 190,000 active;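 active = percentage of spot-positive cells more than 3 SD above its plate mean, without a fluorescence outlier flag or 80% toxicity; inconclusive = no clear call, values can overlap the other calls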;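 note: spot-positive cell cutoff set from DMSO-treated cells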
Arbovirus anti – antivirals against arbovirus infection, primary screen, cell-based, full library, 10K replicate subset. inhibition, % at 10 µM. AID 1251, 2008. arbovirus infection cell-based antiviral screen. 0.37% of 200,000 active; in the data active = inhibition above about 30%
The depositor's hits bear a star; i = inactive; ? = inconclusive; . = no result given; + = active, no number. Rows were chosen to be rich in hits. Some 2.2% of all compounds tested hit in one or more screens of this group.

SMILES | HMGR II inh | Ins promoter up | DTT redox prof | NCF1 inh | Autophagy mod | Arbovirus anti
CCN(CC)S(=O)(=O)c1cc(C(=O)O)ccc1OC | . | -0.01 | . | -2.7 | . | .
CCN(CCNCC(O)COCc1ccc(Cl)cc1)c1cccc(C)c1 (centres undefined) | 30.9* | -0.88 | 0.0 | -9.4 | i | -32.6
COC(=O)N1CCCc2cc(C)ccc21 | 11.3* | 0.15 | 0.3 | -3.2 | i | 0.4
COC(CNC(=O)C1CC(=O)N(CCc2ccccc2)C1)OC (centres undefined) | 0.8 | . | 0.0 | -0.4 | i | 1.4
CC1=CC2=NC(=O)/C(=C\c3ccc(-c4cccc(Cl)c4)o3)C(=N)N2O1 | -7.1 | 0.26 | -0.2 | -36.1 | + | -18.8
CCCCNC(=O)Oc1c(Br)cc2sc(=O)oc2c1Br | . | 0.04 | . | 2.5 | . | .
N=c1c2c(-c3ccccc3)c(-c3ccccc3)n(Cc3ccco3)c2ncn1CCN1CCOCC1 | 0.5 | -1.33 | 1.8 | -2.0 | + | -42.8
COC(=O)c1ccc(NC(=O)CCN2CCN(c3ccccc3)CC2)cc1 | -1.4 | -0.38 | 0.8 | -4.4 | + | 6.2
O=C(O)c1nn(CC(=O)N2CCN(S(=O)(=O)c3ccc(Cl)cc3)CC2)c(=O)c2ccccc12 | . | -0.27 | . | 8.1 | . | .
Cn1nc(-c2ccccc2)c(C(O)c2ccc(Cl)cc2)c1Cl (centres undefined) | 0.0 | -0.41 | 1.8 | -2.7 | i | 10.8
Cc1cc(C)n(-c2nc3c(c(=O)[nH]c(=O)n3C)n2CC(O)COc2ccc(Cl)cc2Cl)n1 (centres undefined) | -3.5 | 0.09 | 2.7 | 6.8 | + | -17.0
O=C(COc1ccc(Cl)cc1Cl)Nc1ccc(CN2CCCCC2)cc1 | -1.4 | -0.04 | -2.4 | 38.2* | i | 7.7
Cc1cc(C)n(CC(O)COc2ccccc2)n1 (centres undefined) | 2.6 | -0.28 | 0.1 | 7.8 | i | 3.9
Fc1ccc2nc(Nc3nc4c(F)cccc4s3)sc2c1 | -4.0 | -0.39 | 1.0 | -16.9 | i | 34.2*
CCCn1c(SCC(=O)NCCc2ccccc2)nnc1C(C)C | . | -0.4 | . | -4.6 | . | .
CCOC(=O)c1[nH]c(C)c(C(=O)N2CCN(c3ccccc3)CC2)c1C | -2.3 | 0.46 | -1.2 | -10.2 | i | -2.9
CCSS(=O)(=O)c1cccc2cccnc12 | . | -0.27 | . | 51.9* | . | .
CCOC(=O)c1cnn2c(C(F)(F)F)cc(-c3ccccc3)nc12 | -8.0 | . | -0.9 | -4.0 | i | 7.3
O=c1c2cccnc2[nH]c(=S)n1CCCN1CCN(c2ccccc2F)CC1 | 0.6 | -0.75 | -0.6 | -4.8 | + | 0.1
CCOc1ccc(S(=O)(=O)Nc2ccccc2SC)cc1 | -4.2 | -0.19 | 3.9 | -4.1 | i | -9.5
CCN=C(Nc1ccc2c(c1)OCO2)SC1CC(=O)N(c2ccccc2F)C1=O (centres undefined) | 2.2 | -0.12 | 0.7 | 42.2* | i | -6.6
CCS(=O)(=O)CCn1c([N+](=O)[O-])cnc1C | 13.6* | . | 1.5 | -1.8 | i | 6.0
COc1ccccc1-n1c(SCC(=O)Nc2cc(C)on2)nc2c(c1=O)SCC2 | -0.3 | -0.5 | 7.1 | 0.7 | + | -5.5
COc1ccc(OC)c(Nc2ncnc3c2cnn3-c2cccc(C)c2)c1 | -2.0 | -0.25 | 0.0 | -11.3 | + | -19.1
O=C(Cc1cccs1)N1CCN=C1SCc1ccc(Br)cc1 | -3.5 | -0.63 | 0.5 | . | i | 18.6
SMILES | HMGR II inh | Ins promoter up | DTT redox prof | NCF1 inh | Autophagy mod | Arbovirus anti
CC(C)c1ccc(-n2cccc2/C=C2/C(=N)N3C=CSC3=NC2=O)cc1 | -2.2 | -0.2 | -0.1 | -35.2 | i | -12.2
c1ccc(Cn2nnc3c(NCc4ccc5c(c4)OCO5)nc(C4CC4)nc32)cc1 | -3.2 | -1 | -1.7 | 12.0 | + | -10.8
Cc1nn(C)c(C(=O)NCc2ccc(Cl)cc2)c1Cl | -3.3 | . | 0.0 | -0.7 | i | 13.8
Cc1nc2ccc(S(=O)(=O)NC(C(=O)NCc3ccco3)C(C)C)cc2s1 (centres undefined) | 0.5 | -0.22 | -1.1 | 121.2* | i | 5.8
COc1cc(/C=C2/SC(=O)N(Cc3ccccc3Cl)C2=O)ccc1OCc1ccncc1 | -5.3 | 0.03 | 5.3 | 31.5* | i | -3.1
CCOC(=O)C1CCN(C(=O)Nc2ccc(OCc3ccccc3)cc2)CC1 | . | 0.76 | . | 43.5* | . | .
Cc1ccc(NC(=O)Cc2ccc3c(c2)OCCO3)cc1S(=O)(=O)N1CCCCC1 | . | -0.08 | . | -18.4 | . | .
CCN=C1S/C(=C\c2cn(CC)c3ccccc23)C(=O)N1CC | 5.4 | -2 | -0.5 | -14.1 | i | -14.4
COc1ccc(N(CCN2C(=O)c3ccccc3C2=O)C(=O)c2cccc([N+](=O)[O-])c2)cc1 | -1.0 | 3.09* | 0.4 | -9.0 | i | 7.9
Cn1c(=O)n(C)c2cc(NC(=O)COc3ccc(Cl)cc3)ccc21 | -4.1 | 3.02* | -0.9 | -1.1 | i | -4.5
Cc1cc(NC(=O)Cn2ccsc2=N)c([N+](=O)[O-])cc1C | 6.8 | -0.14 | 1.4 | -9.6 | i | 7.1
CC(C)=CCN1CCN(Cc2cnc(-c3ccccc3)s2)CC1CCO (centres undefined) | -3.9 | 0.35 | 0.9 | -6.7 | i | -9.5
Cc1ccc(S(=O)(=O)/C(=C/Cl)NC(=O)c2ccccc2)cc1 | 1.1 | 0.62 | 0.1 | -4.2 | i | 0.4
Nc1ccc(-c2nc3ccc(N)cc3o2)cc1 | -0.3 | -0.67 | -1.1 | -2.4 | i | -13.3
Cc1c(C(=O)Nc2ccc(Cl)cc2)c2ccccn2c1C(=O)c1ccc([N+](=O)[O-])cc1 | -2.6 | -0.34 | 0.1 | -11.3 | + | 4.7
NC(=O)c1sc(-c2ccsc2)cc1NS(=O)(=O)c1ccc(C(F)(F)F)cc1 | . | 0.13 | . | -14.1 | . | .
CCOC(=O)N1CCC(NC(=O)C2CCCN(Cc3nc(-c4cccc(Cl)c4)oc3C)C2)CC1 (centres undefined) | -6.2 | ? | -1.3 | -3.0 | i | 9.2
CCC1=NN2C(=N)/C(=C\c3cccn3-c3ccc(Br)cc3)C(=O)N=C2S1 | -6.0 | . | -0.9 | 42.5* | i | 13.7
O=C(Cc1n[nH]c(=O)c2ccccc12)N1CCN(c2ccc(F)cc2)CC1 | -6.8 | -0.66 | -0.1 | -6.1 | i | 16.9
C[C@H](NC(=O)Nc1ccc2c(c1)OCCO2)C(=O)O | -1.0 | 0.06 | -0.2 | -4.7 | i | 5.7
CC(=O)c1cccc(NC(=O)C2CC(=O)N(CCc3ccccc3)C2)c1 (centres undefined) | -1.3 | 0.99 | 0.4 | -10.9 | i | 17.6
Cc1ccc(Nc2nc(N)c([N+](=O)[O-])c(N3CCOCC3)n2)cc1C | 2.6 | -1.61 | 0.3 | -6.9 | i | 51.2*
CC1(C(=O)NCCN2CCOCC2)C=CC2(CCCCC2)N1C(=O)c1ccccc1 (centres undefined) | 9.7* | -0.35 | 0.5 | -5.6 | i | 1.1

Source: PubChem BioAssay (several laboratories)
